Structures are written as SMILES. Records with an inconclusive call do not appear. Where a call stands in place of a potency, no number is given. Activity calls are given as the source filed them. Calls follow the shape of the dose curve; as a rule, active = well fitted curve in the direction sought with a large enough effect; inconclusive = small, poorly fitted or top-dose-only effect, or another doubt; inactive = no such curve, though single readings can be large or run the other way.

Metallo-beta-lactamase type 2 (Klebsiella pneumoniae), sequence (C7C422 whole entry, looked up): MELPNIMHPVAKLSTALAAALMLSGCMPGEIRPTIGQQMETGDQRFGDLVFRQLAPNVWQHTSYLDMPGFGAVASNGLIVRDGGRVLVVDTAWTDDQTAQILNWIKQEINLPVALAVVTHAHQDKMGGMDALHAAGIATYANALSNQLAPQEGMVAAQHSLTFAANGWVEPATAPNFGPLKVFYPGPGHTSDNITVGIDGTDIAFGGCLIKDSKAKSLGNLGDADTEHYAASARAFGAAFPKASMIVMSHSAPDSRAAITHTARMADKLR

The target in the test is Metallo-beta-lactamase type 2 (Klebsiella pneumoniae) (UniProt C7C422). Description: qHTS to identify inhibitors of the New Delhi Metallo-beta-lactamase (NDM): assay validation screen against the NCATS LOPAC Collection (AID 1794843).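 Also: nitrocefin turnover by NDM-1 measured as 485 nm absorbance at plateau.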 As to conditions: NDM-1 enzyme, nitrocefin hydrolysis, absorbance 485 nm; series mostly up to 38.4 µM. An excerpt:
Assay Submitter (PI): James Inglese Ph.D., Patricia Dranchak Ph.D., Mahesh Aitha Ph.D.
Assay Development and Screening Technology Laboratory (ADST)
National Center for Advancing Translational Sciences (NCATS), Rockville, MD
National Institute of Health (NIH), Bethesda, Maryland
The metallo-beta-lactamases (MBL) are a main antibiotic resistance mechanism evolved by bacteria. There is an urgent clinical need for MBL inhibitors to mitigate this growing threat. To support a machine-based learning study, qHTS has been used to experimentally test inhibitors identified by prediction tools.
PROTOCOL TABLE (as described by Inglese et al., 2007)
SEQUENCE No. (e.g., 1, 2, 3, etc.); […] (e.g., enzyme, Incubation, Reagent, etc.); VALUE; DESCRIPTION
1; NDM-1; 4 uL of 3 nM enzyme in 50 mM HEPES (pH 7.0), 1 uM Zn2SO4, 0.01% Tween20; Use BioRaptr to dispense into Aurora black, clear bottom low base 1536-well plates
2; Compounds; 23 nL; Use Pin Tool (Wako) to transfer DMSO control and library compounds in DMSO
4; Reagent; 2 uL of 50 uM nitrocefin
6; Detector; Absorbance at 485 nm (bandwidth = 5 nm, 25 flashes/well) on Tecan Infinity
NOTES (numbers refer to sequence above)
1; Column 1 of each plate received assay buffer without enzyme and columns 2-48 received enzyme for a final assay concentration of 2 nM.
2; Control plate contained DMSO in columns 1, 2, 3, and 4.
3; Compound interaction with enzyme.
5; Substrate interaction with enzyme, plateau phase of kinetics.
6; Default reader settings were applied for absorbance read at 485 nm, bandwidth = 5 nm, 25 flashes/well.
Inglese J, Shamu CE, Guy RK. 2007. Reporting data from high-throughput screening of small-molecule libraries. Nat Chem Biol. doi:10.1038/nchembio0807-438
Yasgar A, Shinn P, Jadhav A, Auld D, Michael S, Zheng W, Austin CP, Inglese J, Simeonov A. 2008. Compound Management for Quantitative High-Throughput Screening. J Lab Autom 13:79 - 89. doi:10.1016/j.jala.2007.12.004
Regarding `OC[C@H]1O[C@@H](n2cnc3c(NC4CCCC4)ncnc32)[C@H](O)[C@@H]1O`, the Potency entry is “inactive”.
Regarding `COc1cc(OC)c(/C=C2/C(=O)Nc3ccccc32)c(OC)c1`, the Potency result was “inactive”.
Under `CN(CCCOc1ccc(Cc2ccccc2)cc1)CCC(=O)O` stands “inactive”.
Under `CC1OC1P(=O)(O)O` (stereo not given) stands “inactive”; under `CC(C)Cc1ccc([C@H](C)C(=O)O)cc1`, “inactive”.
Under `O=c1cc(-c2ccccc2)oc2c(O)c(O)ccc12` stands “inactive”; under `O=[N+]([O-])c1ccc(CNc2nc(NCc3cccc(C(F)(F)F)c3)nc3nc[nH]c23)cc1`, “inactive”; under `CCCCCCCCCCCCCCCCCC(=O)OC(CC(=O)O)C[N+](C)(C)C` (stereo not given), “inactive”.
As for `Nc1ccn([C@@H]2O[C@H](CO)[C@@H](O)[C@@H]2O)c(=O)n1`, the Potency entry was “inactive”.
Under `Nc1nc(SCc2ccc([N+](=O)[O-])cc2)c2ncn([C@@H]3O[C@H](CO)[C@@H](O)[C@H]3O)c2n1` stands “inactive”; under `Fc1ccc2[nH]c(CN3CCN(c4ccccn4)CC3)cc2c1`, “inactive”; under `CC(C)(NS(=O)(=O)c1ccc(Oc2ccc(F)cc2)cc1)C(=O)NO`, “inactive”.
For `C[N+](C)(C)CCOP(=O)(O)OP(=O)([O-])OC[C@H]1O[C@@H](n2ccc(N)nc2=O)[C@H](O)[C@@H]1O`, the Potency result is “inactive”.
As for `NCCCCCCCCCCN`, the entry is “inactive”; as for `CNc1ncnc2c1ncn2[C@@H]1O[C@H](CO)[C@@H](O)[C@H]1O`, “inactive”.
As for `CN(C)c1ccc(/C=C2\C(=O)Nc3ccccc32)cc1`, the entry is “inactive”.
Under `O=Nc1ccc2oc(=O)ccc2c1` stands “inactive”.
In the case of `NCCCS(=O)(=O)O`, the Potency entry was “inactive”.
As for `C[N+]1(C)CCC(OC(=O)C(c2ccccc2)c2ccccc2)CC1`, the entry is “inactive”; as for `O=[N+]([O-])c1ccc(CSc2ncnc3c2ncn3[C@@H]2O[C@H](CO)[C@@H](O)[C@H]2O)cc1`, “inactive”.
As to `O=C(/C=C/c1ccc(O)cc1)c1ccc(O)cc1O`, the Potency result is “inactive”.
As for `C=CC(N)CCC(=O)O` (stereo not given), the entry is “inactive”.
As for `O=C(NOCC1CC1)c1cc(Br)c(F)c(F)c1Nc1ccc(I)cc1Cl`, the entry is “inactive”.
`Cc1ccc(O)c(N=Nc2ccccc2)n1`: the Potency result was “inactive”.
As for `Oc1cc2c(cc1O)CN(C(=S)NCCc1ccc(Cl)cc1)CCC2`, the entry is “inactive”.
Under `NCC1OC(O[C@H]2[C@H](O)[C@@H](OC3C(O)C(N)CC(N)C3OC3OC(CO)C(O)C(O)C3N)O[C@@H]2CO)C(N)C(O)C1O` (stereo not given in full) stands “inactive”.
As for `Nc1nc2c(ncn2[C@@H]2O[C@H](CO)[C@@H](O)[C@@H]2O)c(=O)[nH]1`, the entry is “inactive”; as for `COc1ccc(/C=C/C(=O)Nc2ccccc2C(=O)O)cc1OC`, “inactive”.
For the compound `N#C/C(=C\c1ccc(O)c(O)c1)C(=O)c1ccc(O)c(O)c1`, the Potency entry is “inactive”.
As for `O=C(/C=C/c1ccc(O)c(O)c1)OCCc1ccccc1`, the entry is “inactive”.
In the case of `CS(=O)(=O)c1ccc(-n2nc(C(F)(F)F)cc2-c2ccc(F)cc2)cc1`, the Potency result was “inactive”.
Under `N#C/C(=C\c1ccc(-c2cc(Cl)ccc2Cl)o1)C(=O)Nc1cccc2ncccc12` stands “inactive”.
Under `CCCC(CCC)C(=O)OC1CC2CCC(C1)[N+]2(C)C` (stereo not given) stands “inactive”.
As for `CC(C)(C)c1ccc(S(=O)(=O)/C=C/C#N)cc1`, the entry is “inactive”.
Take `CC12C(=O)OC(=O)C1(C)C1CCC2O1` (stereo not given): the Potency result is “inactive”.
As for `CC(=O)/C=C1\C(=O)N(C)c2ccccc21`, the Potency result is “inactive”.
Under `CN1CCc2cc(NC(=O)Nc3cccnc3)ccc21` stands “inactive”.
As for `CO[C@H]1O[C@@H]2O[C@]3(C)CC[C@@H]4[C@@H](C)CC[C@H]([C@H]1C)[C@]24OO3`, the entry is “inactive”; as for `CCC(CO)Nc1nc(NCc2ccccc2)c2ncn(C(C)C)c2n1` (stereo not given), “inactive”; as for `O=C(O)CNC(=O)C(CS)Cc1ccccc1` (stereo not given), “inactive”.

For the origin of these results see PubChem BioAssay (NCATS).
